In PubChem BioAssay (EPA / NIEHS):
Inconclusive results are not listed. A structure can be active in one record and inactive in another. Activity calls are given as the source filed them. The calls were made as follows, unless noted: active = hit-call score of the fitted dose curve at least 0.9, where 1 is the maximum; inactive = score below 0.9.

Assays:
[1] = molecular target: Hepatocyte nuclear factor 4-alpha (Homo sapiens) (UniProt P41235); test: ATG_HNF4a_TRANS: Attagene TRANS-FACTORIAL HepG2 Assay for human Hepatocyte Nuclear Factor 4 alpha (HNF4a) (AID 2282982; active = hit-call score of the fitted dose curve at least 0.9, where 1 is the maximum); conditions: HepG2 HNF4a transactivation reporter, mRNA readout
In short: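 Endpoint reflects transcriptional activation of a GAL4-UAS reporter by an HNF4a-GAL4 chimera in transfected HepG2 cells, 24 h post-dosing. Fluorescence from RT-PCR products separated by capillary electrophoresis; DMSO baseline.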

[2] = ATG_M_06_TRANS: Attagene TRANS-FACTORIAL HepG2 Assay for M06 Transcription Factor (Internal Marker) (AID 2282983; active = hit-call score of the fitted dose curve at least 0.9, where 1 is the maximum); conditions: HepG2 Attagene TRANS M06 internal marker reporter
In short: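 Read-out: fluorescent reporter cDNA fragments resolved by capillary electrophoresis after RT-PCR and HpaI cut. Source cells were HepG2 carrying transfected multi-reporter GAL4 constructs, dosed 24 h. Increase over DMSO control analysed.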

[3] = ATG_M_32_TRANS: Attagene TRANS-FACTORIAL HepG2 Assay for M32 Transcription Factor (Internal Marker) (AID 2282984; active = hit-call score of the fitted dose curve at least 0.9, where 1 is the maximum;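 also: transcript level of a background control reporter unit measured by RT-PCR and capillary electrophoresis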); conditions: HepG2 Attagene TRANS M32 internal marker reporter
In short: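 Internal-marker readout from a multiplexed transcription reporter panel. HepG2 cells were transfected with GAL4-UAS reporter units, treated 24 hours, and reporter transcript levels determined by fluorescence after RT-PCR and capillary separation.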

[4] = molecular target: Transcriptional activator Myb (Homo sapiens) (UniProt P10242); test: ATG_Myb_CIS: Attagene CIS-FACTORIAL HepG2 Assay for human Myeloblastosis (Myb) Proto-Oncogene Transcription Factor (AID 2282986); conditions: HepG2 Attagene CIS-FACTORIAL Myb reporter transcription; actives raise or lower the signal
In short: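 Transiently transfected HepG2 cells carrying a multiplexed cis-promoter reporter set report endogenous Myb activity after 24 h compound exposure. Reporter mRNA is read by RT-PCR with capillary electrophoresis of fluorescent products, fitted bidirectionally against DMSO.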

[5] = molecular target: Nuclear respiratory factor 1 (Homo sapiens) (UniProt Q16656); test: ATG_NRF1_CIS: Attagene CIS-FACTORIAL HepG2 Assay for human Nuclear Respiratory Factor 1 (NRF1) Orphan Gene (AID 2282987); conditions: HepG2 NRF1 cis-element reporter, Attagene multiplex; actives raise or lower the signal
In short: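 HepG2 cells transiently transfected with multiple cis-regulated reporter units, exposed 24 h. Reporter mRNAs measured by RT-PCR, fluorescent labelling, HpaI digestion and capillary electrophoresis; bidirectional fitting against DMSO.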

[6] = ATG_NFI_CIS: Attagene CIS-FACTORIAL HepG2 Assay for human Nuclear Factor I (NFI) (AID 2282989); conditions: HepG2 cis-regulatory reporter, NFI response element transcription; actives raise or lower the signal
In short: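 Reporter transcripts were measured by RT-PCR with fluorescent primer extension and capillary electrophoresis 24 h post-treatment. HepG2 cells carried transiently transfected cis-regulated reporter constructs reporting endogenous factor activity; gain or loss fitted against DMSO baseline.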

[7] = molecular target: Myc proto-oncogene protein (Homo sapiens) (UniProt P01106); test: ATG_Myc_CIS: Attagene CIS-FACTORIAL HepG2 Assay for human Myelocytomatosis (Myc) Proto-Oncogene Transcription Factor (AID 2282990); conditions: HepG2, Attagene cis-reporter transcription factor activity; actives raise or lower the signal
In short: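 Fluorescence intensity of reporter-specific cDNA fragments, separated by capillary electrophoresis, gives the signal. Transfected HepG2 cells carrying cis-promoter reporter constructs are incubated with compound for 24 h; DMSO serves as baseline.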

[8] = ATG_NF_kB_CIS: Attagene CIS-FACTORIAL HepG2 Assay for human Nuclear Factor Kappa B (NF-kB) (AID 2282991); conditions: HepG2 Attagene cis-factorial NF-kB reporter mRNA; actives raise or lower the signal
In short: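 HepG2 cells transfected with cis-promoter-driven reporter units, so endogenous transcription factor activity is measured. Reporter mRNA quantified 24 h after dosing by RT-PCR and capillary electrophoresis, with bidirectional fitting against DMSO.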

[9] = ATG_NRF2_ARE_CIS: Attagene CIS-FACTORIAL HepG2 Assay for human Nuclear Factor Erythroid 2 Related Factor 2 (NFR2) response to Antioxidant Response Elements (ARE) (AID 2282992); conditions: HepG2 Attagene ARE/NRF2 reporter, transcription factor activity; actives raise or lower the signal;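 as to AC50: reporter mRNA level measured by RT-PCR and capillary electrophoresis fluorescence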
In short: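 Readout: reporter mRNA quantified by RT-PCR plus FAM-labelled primer extension, HpaI digestion and capillary electrophoresis, 24 h after dosing transfected HepG2 cells. Gain or loss of signal is fitted bidirectionally against DMSO baseline.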

[10] = ATG_Oct_MLP_CIS: Attagene CIS-FACTORIAL HepG2 Assay for human Octamer-Binding Transcription Factor (Oct) (AID 2282993); conditions: HepG2 Attagene cis-factorial Oct reporter, mRNA; actives raise or lower the signal
In short: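 Readout is reporter transcript level from RT-PCR with fluorescent primer extension and capillary electrophoresis, fitted in both directions against DMSO. Transfected HepG2 reporter units report endogenous factor activity after 24 h dosing.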

[11] = molecular target: Cellular tumor antigen p53 (Homo sapiens) (UniProt P04637); test: ATG_p53_CIS: Attagene CIS-FACTORIAL HepG2 Assay for human p53 Transcription Factor (AID 2282994); conditions: HepG2 p53 cis-element reporter, Attagene mRNA; actives raise or lower the signal
In short: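 Read-out: reporter mRNA by RT-PCR plus capillary electrophoresis with fluorescence detection. Human HepG2 liver cells carried transfected multi-reporter cis-element constructs, dosed 24 h. Gain or loss of signal fitted bidirectionally against DMSO control.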

[12] = molecular target: Nuclear receptor subfamily 4 group A member 2 (Homo sapiens) (UniProt P43354); test: ATG_NURR1_TRANS: Attagene TRANS-FACTORIAL HepG2 Assay for human Nuclear Receptor Related Protein 1 (NURR1) (AID 2282985; active = hit-call score of the fitted dose curve at least 0.9, where 1 is the maximum); conditions: HepG2 Attagene TRANS reporter, mRNA readout
In short: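 Endpoint: reporter mRNA increase relative to DMSO. HepG2 cells transfected with reporter units, treated 24 h; RNA processed by RT-PCR, labelling, HpaI digestion and capillary electrophoresis.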

[13] = BSK_3C_TissueFactor: BioMAP Diversity Plus: 3C Assay for Tissue Factor Biomarker Activity (AID 2282997); conditions: BioMAP 3C HUVEC, tissue factor biomarker readout; actives raise or lower the signal
In short: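 HUVEC, 3C system, 24 h post-dose; Tissue Factor by ELISA; bidirectional fit vs DMSO baseline.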

[14] = BSK_3C_VCAM1: BioMAP Diversity Plus: 3C Assay for Vascular cell adhesion molecule 1 (VCAM1) Biomarker Activity (AID 2282999); conditions: BioMAP 3C HUVEC, VCAM1 ELISA, cytokine-stimulated; actives raise or lower the signal
In short: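 HUVEC primary cells, 24 h compound exposure; VCAM-1 by ELISA; gain/loss of signal fitted bidirectionally vs DMSO baseline.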

Measured: AC50

Hepatocyte nuclear factor 4-alpha (Homo sapiens), sequence (P41235 whole entry, looked up, the tested form may be a part): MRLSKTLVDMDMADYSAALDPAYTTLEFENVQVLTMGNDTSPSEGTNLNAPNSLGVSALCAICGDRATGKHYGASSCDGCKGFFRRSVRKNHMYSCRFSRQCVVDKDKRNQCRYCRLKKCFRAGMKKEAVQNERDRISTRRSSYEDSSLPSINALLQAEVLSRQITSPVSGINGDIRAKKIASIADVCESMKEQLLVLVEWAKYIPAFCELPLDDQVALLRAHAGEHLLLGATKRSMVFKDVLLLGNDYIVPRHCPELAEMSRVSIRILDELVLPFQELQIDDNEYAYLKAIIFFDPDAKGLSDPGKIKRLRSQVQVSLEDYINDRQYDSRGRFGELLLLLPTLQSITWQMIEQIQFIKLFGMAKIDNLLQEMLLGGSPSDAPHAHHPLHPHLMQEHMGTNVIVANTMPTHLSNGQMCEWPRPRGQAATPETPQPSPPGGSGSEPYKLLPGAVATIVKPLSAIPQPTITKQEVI
Myc proto-oncogene protein (Homo sapiens), sequence (P01106 whole entry, looked up, the tested form may be a part): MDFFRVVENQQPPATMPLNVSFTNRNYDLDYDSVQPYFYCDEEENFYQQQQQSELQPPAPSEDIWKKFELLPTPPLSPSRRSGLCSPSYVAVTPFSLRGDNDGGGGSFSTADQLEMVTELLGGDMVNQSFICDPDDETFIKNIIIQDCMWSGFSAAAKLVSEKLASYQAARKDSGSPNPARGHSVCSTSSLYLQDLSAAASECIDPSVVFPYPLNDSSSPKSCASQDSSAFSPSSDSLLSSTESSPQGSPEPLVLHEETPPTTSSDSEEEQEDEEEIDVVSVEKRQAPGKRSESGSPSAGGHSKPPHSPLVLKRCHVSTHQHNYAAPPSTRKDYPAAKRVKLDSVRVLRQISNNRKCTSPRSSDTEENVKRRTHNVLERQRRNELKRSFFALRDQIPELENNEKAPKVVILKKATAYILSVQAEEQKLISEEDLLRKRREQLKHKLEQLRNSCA
Transcriptional activator Myb (Homo sapiens), sequence (P10242 whole entry, looked up): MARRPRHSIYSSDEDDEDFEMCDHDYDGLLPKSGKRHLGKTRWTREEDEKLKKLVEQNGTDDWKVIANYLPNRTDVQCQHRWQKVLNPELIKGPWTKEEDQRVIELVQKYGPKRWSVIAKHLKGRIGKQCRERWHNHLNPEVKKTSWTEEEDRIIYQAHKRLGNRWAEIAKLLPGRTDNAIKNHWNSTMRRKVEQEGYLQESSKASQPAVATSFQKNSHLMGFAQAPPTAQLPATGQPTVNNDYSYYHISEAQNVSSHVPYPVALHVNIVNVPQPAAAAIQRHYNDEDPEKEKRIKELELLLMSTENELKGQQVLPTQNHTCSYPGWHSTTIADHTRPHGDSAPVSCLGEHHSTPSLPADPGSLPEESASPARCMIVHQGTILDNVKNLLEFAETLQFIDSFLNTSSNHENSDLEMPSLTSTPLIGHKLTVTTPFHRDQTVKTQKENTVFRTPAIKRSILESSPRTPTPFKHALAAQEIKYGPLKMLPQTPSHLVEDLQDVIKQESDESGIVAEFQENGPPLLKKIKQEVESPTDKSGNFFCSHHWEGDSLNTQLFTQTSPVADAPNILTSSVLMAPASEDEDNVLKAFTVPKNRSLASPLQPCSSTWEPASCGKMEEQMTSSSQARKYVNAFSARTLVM
Cellular tumor antigen p53 (Homo sapiens), sequence (P04637 whole entry, looked up): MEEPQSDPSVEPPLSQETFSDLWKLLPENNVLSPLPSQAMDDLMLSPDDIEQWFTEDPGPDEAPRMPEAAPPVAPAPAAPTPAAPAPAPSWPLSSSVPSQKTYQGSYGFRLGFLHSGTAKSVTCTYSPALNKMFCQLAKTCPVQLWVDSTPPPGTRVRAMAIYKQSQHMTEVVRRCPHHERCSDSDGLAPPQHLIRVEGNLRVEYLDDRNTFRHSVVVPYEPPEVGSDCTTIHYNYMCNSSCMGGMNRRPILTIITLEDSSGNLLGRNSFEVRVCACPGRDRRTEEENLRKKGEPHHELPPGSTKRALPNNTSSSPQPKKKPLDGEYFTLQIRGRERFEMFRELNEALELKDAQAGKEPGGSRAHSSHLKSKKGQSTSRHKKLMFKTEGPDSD
Nuclear respiratory factor 1 (Homo sapiens), sequence (Q16656 whole entry, looked up): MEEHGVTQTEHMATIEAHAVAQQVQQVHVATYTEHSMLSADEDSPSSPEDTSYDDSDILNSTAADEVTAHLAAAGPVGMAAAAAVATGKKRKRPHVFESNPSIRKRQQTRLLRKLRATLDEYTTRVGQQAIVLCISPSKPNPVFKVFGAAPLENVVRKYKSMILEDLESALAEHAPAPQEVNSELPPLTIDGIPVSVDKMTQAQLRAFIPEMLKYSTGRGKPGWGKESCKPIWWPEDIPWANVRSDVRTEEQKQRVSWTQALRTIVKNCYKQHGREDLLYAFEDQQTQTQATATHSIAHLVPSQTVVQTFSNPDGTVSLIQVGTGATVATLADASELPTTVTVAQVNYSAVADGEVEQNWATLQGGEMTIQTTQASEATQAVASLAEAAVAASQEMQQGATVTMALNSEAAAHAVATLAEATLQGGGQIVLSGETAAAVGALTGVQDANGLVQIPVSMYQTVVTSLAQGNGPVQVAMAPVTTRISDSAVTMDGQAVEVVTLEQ
Nuclear receptor subfamily 4 group A member 2 (Homo sapiens), sequence (P43354 whole entry, looked up): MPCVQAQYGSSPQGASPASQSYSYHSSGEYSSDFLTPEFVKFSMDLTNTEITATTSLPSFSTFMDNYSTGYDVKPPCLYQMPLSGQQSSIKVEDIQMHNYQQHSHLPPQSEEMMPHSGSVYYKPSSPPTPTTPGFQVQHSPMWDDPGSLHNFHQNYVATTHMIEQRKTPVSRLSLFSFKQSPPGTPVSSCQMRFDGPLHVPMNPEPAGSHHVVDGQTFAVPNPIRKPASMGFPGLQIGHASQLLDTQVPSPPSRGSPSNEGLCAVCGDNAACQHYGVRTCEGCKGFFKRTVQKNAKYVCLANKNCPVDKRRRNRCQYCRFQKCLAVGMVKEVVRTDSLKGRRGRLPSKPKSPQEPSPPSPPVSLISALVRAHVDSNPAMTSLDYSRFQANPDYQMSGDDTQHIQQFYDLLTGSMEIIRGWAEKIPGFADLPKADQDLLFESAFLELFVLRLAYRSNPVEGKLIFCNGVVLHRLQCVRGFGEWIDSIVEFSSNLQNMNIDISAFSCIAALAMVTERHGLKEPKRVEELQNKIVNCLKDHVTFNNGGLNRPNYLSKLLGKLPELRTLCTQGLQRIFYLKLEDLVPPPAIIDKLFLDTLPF

CC(C)Cc1ccccc1
not listed: [12] | [13] | [14]
inactive: all other assays above

CCCCCCCCCCO[C@@H]1O[C@H](CO)[C@@H](O)[C@H](O)[C@H]1O
active: [9] 100 µM
inactive: [12] | [4] | [5] | [6] | [7] | [10]

CCCC1CCC(=O)CC1
not listed: [1] | [8] | [11] | [13] | [14]
inactive: all other assays above

OCC(F)(OC(F)(F)C(F)(OC(F)(F)C(F)(F)C(F)(F)F)C(F)(F)F)C(F)(F)F (centres undefined)
active: [14] 3.72 µM
inactive: [13] | [14]

CCCCC/C=C\C=C\C(=O)OCC
inactive: [1] | [2] | [3] | [7] | [9] | [10]
active: [4] 103 µM | [6] 40 µM

CCCCN(CCO)CCO
not listed: [3] | [12]
inactive: all other assays above

C=CC(C)CCCC(C)(C)O (centres undefined)
not listed: [3] | [5] | [12] | [13] | [14]
inactive: all other assays above
